Measurements taken from ChEMBL document CHEMBL1961873, “Compounds: GSK PKIS; Assays: Nanosyn kinase panel” (2012).

Assays:
[1] = biological target: Tyrosine-protein kinase SYK (Homo sapiens) (UniProt P43405); conditions: at 1 µM
[2] = biological target: T1, Tyrosine-protein kinase Tec (Homo sapiens) (UniProt P42680); conditions: at 0.1 µM
T1 sequence (whole entry): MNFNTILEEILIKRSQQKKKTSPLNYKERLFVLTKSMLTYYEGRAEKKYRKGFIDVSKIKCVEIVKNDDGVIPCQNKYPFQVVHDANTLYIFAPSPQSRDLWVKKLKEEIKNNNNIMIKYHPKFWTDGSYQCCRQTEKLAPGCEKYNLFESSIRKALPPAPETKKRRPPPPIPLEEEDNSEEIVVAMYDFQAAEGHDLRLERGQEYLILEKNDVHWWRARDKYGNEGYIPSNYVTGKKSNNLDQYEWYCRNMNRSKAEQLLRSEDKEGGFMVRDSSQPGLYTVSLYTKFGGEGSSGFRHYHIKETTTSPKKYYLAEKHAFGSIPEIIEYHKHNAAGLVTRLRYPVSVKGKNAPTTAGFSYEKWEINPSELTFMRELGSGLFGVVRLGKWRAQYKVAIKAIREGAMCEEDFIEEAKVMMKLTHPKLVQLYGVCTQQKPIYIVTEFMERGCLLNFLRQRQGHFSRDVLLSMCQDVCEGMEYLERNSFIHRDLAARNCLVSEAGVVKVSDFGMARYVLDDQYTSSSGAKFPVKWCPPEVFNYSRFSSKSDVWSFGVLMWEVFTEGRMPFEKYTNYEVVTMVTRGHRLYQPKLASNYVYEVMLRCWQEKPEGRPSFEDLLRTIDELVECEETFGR

[3] = biological target: T1, Tyrosine-protein kinase Tec (Homo sapiens); conditions: at 1 µM
[4] = biological target: Angiopoietin-1 receptor (Homo sapiens) (UniProt Q02763); conditions: at 0.1 µM
Sequence of Angiopoietin-1 receptor (Homo sapiens) (Q02763 whole entry): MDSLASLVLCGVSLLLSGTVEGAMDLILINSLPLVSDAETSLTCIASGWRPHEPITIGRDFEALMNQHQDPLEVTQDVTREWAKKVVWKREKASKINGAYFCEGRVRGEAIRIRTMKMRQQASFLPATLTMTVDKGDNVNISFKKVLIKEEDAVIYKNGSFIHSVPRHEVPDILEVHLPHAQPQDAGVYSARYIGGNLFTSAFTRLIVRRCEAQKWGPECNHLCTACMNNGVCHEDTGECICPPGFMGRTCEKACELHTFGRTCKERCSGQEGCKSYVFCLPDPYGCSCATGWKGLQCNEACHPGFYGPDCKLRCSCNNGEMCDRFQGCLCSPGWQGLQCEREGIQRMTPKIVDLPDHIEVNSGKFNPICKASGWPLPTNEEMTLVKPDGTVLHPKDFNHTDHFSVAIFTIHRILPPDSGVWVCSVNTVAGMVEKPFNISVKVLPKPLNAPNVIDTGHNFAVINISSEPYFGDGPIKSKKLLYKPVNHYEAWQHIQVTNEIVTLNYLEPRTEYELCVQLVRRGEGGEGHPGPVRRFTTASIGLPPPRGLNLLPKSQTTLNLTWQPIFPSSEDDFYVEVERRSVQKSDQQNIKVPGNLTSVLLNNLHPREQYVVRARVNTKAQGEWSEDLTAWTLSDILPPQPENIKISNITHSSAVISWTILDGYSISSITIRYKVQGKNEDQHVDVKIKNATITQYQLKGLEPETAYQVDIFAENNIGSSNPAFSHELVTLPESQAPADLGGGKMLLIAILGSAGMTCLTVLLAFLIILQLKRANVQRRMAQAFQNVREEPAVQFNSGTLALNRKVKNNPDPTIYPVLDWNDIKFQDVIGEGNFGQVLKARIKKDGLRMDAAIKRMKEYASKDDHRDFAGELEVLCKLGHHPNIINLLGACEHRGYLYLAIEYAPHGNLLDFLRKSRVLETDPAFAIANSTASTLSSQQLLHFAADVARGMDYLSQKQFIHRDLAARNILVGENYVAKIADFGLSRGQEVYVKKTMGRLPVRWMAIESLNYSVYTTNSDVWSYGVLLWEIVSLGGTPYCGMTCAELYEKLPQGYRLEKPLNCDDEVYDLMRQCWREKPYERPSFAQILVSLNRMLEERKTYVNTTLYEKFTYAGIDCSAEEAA

[5] = biological target: Angiopoietin-1 receptor (Homo sapiens) (UniProt Q02763); conditions: at 1 µM
[6] = biological target: T2, Non-receptor tyrosine-protein kinase TNK1 (Homo sapiens) (UniProt Q13470); conditions: at 0.1 µM
T2 sequence (whole entry): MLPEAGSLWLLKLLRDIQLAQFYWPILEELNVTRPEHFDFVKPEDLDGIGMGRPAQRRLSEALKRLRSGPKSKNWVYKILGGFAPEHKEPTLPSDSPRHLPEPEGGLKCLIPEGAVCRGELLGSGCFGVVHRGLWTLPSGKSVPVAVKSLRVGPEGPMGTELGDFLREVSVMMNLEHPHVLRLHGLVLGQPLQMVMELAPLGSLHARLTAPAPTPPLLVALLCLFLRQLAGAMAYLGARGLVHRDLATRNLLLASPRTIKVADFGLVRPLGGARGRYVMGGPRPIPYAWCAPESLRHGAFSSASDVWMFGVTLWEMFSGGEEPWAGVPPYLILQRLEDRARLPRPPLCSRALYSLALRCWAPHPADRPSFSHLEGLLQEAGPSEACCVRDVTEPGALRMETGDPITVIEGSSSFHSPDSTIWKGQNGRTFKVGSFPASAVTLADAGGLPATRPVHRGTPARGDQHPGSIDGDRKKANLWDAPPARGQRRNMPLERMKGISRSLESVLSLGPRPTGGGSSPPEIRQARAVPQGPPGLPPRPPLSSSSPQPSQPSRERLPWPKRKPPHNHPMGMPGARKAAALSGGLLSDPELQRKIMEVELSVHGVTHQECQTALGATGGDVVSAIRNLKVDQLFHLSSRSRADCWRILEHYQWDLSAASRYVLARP

[7] = biological target: T2, Non-receptor tyrosine-protein kinase TNK1 (Homo sapiens); conditions: at 1 µM
[8] = biological target: Activated CDC42 kinase 1 (Homo sapiens) (UniProt Q07912); conditions: at 0.1 µM
Sequence of Activated CDC42 kinase 1 (Homo sapiens) (Q07912 whole entry, looked up): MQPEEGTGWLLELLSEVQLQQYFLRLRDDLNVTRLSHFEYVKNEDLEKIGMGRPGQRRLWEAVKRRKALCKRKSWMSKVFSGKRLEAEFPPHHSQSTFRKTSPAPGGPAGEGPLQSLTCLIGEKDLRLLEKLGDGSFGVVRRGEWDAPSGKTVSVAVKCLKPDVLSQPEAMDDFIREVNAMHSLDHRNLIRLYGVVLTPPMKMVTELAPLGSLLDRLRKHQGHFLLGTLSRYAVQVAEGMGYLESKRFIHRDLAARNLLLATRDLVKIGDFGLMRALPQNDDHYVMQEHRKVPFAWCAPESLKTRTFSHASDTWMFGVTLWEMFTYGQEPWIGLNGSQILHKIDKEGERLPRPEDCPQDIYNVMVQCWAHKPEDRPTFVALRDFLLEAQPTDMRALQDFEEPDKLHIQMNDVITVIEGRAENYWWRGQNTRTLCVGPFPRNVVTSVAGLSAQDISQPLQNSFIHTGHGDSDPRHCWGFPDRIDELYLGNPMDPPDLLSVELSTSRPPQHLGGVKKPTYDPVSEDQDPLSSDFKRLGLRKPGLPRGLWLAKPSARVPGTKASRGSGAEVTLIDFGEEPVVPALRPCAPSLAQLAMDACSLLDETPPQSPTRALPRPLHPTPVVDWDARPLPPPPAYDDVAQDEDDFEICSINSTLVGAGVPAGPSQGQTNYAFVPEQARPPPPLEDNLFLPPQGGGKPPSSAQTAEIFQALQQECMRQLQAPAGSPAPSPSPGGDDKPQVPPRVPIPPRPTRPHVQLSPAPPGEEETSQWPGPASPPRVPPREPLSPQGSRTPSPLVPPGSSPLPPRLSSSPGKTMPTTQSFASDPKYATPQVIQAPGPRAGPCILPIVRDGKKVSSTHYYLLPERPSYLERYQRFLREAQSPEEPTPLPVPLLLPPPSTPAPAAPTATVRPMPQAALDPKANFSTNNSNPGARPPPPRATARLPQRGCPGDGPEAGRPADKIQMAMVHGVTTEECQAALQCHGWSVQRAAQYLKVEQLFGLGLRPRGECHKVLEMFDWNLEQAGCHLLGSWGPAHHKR

[9] = biological target: Activated CDC42 kinase 1 (Homo sapiens) (UniProt Q07912); conditions: at 1 µM
[10] = biological target: High affinity nerve growth factor receptor (Homo sapiens) (UniProt P04629); conditions: at 0.1 µM
Sequence of High affinity nerve growth factor receptor (Homo sapiens) (P04629 33-796 limits assumed): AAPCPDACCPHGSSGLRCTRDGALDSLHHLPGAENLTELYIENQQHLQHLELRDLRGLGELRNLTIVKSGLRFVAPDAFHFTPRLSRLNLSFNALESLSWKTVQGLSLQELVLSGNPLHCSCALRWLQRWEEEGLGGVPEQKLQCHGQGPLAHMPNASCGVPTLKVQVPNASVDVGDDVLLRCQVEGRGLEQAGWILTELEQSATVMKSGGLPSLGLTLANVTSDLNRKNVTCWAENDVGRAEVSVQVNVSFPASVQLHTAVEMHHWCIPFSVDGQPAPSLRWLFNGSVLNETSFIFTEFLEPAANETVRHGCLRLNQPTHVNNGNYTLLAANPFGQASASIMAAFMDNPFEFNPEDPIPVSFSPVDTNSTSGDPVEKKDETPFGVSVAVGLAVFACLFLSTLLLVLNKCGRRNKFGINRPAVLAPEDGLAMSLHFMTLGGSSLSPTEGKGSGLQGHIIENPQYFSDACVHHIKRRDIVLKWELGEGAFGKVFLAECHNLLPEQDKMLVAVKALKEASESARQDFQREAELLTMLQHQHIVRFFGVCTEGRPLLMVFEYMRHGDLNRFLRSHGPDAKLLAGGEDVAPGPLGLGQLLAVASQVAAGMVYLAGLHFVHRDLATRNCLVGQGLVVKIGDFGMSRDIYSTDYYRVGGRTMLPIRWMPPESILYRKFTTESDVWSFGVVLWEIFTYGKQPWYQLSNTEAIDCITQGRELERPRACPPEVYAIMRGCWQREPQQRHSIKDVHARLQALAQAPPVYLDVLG

[11] = biological target: High affinity nerve growth factor receptor (Homo sapiens) (UniProt P04629); conditions: at 1 µM
[12] = biological target: BDNF/NT-3 growth factors receptor (Homo sapiens) (UniProt Q16620); conditions: at 0.1 µM
Sequence of BDNF/NT-3 growth factors receptor (Homo sapiens) (Q16620 32-822 limits assumed): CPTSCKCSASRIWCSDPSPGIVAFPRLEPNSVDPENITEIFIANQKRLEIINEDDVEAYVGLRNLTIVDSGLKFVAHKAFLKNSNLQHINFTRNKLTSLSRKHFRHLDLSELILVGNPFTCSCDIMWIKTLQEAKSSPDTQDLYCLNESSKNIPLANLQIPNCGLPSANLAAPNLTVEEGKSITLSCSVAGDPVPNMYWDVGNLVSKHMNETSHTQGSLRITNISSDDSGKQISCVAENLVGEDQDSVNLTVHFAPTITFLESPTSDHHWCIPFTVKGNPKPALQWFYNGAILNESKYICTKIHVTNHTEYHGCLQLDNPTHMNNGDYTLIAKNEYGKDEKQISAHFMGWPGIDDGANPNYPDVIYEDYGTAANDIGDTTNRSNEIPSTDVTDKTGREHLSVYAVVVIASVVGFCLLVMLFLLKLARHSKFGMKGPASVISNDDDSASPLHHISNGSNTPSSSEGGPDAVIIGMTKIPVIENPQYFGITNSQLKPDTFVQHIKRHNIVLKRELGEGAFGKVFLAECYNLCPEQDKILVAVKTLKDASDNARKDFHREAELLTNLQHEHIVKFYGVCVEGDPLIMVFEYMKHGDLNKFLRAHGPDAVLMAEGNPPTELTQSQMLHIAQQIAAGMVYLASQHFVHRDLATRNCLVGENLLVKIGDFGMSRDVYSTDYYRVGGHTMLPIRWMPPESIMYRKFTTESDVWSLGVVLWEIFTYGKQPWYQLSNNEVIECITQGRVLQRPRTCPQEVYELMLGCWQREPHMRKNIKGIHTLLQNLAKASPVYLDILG

[13] = biological target: BDNF/NT-3 growth factors receptor (Homo sapiens) (UniProt Q16620); conditions: at 1 µM
[14] = biological target: NT-3 growth factor receptor (Homo sapiens) (UniProt Q16288); conditions: at 0.1 µM
[15] = biological target: NT-3 growth factor receptor (Homo sapiens) (UniProt Q16288); conditions: at 1 µM
[16] = biological target: T3, Tyrosine-protein kinase TXK (Homo sapiens) (UniProt P42681); conditions: at 0.1 µM
T3 sequence (whole entry): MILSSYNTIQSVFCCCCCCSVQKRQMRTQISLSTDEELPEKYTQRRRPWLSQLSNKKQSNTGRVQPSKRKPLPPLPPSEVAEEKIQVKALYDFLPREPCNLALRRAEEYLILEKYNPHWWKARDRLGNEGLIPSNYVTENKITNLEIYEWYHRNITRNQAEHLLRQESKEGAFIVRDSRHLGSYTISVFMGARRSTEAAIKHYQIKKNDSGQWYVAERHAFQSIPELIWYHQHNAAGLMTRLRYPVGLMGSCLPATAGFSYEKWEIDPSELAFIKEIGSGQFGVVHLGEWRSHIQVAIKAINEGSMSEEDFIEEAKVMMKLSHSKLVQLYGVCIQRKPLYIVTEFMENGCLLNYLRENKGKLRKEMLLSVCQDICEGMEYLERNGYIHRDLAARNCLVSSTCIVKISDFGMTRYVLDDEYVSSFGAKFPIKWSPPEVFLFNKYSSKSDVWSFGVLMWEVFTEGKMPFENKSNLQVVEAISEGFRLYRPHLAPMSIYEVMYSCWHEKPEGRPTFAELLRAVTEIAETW

[17] = biological target: T3, Tyrosine-protein kinase TXK (Homo sapiens); conditions: at 1 µM
[18] = biological target: Non-receptor tyrosine-protein kinase TYK2 (Homo sapiens) (UniProt P29597); conditions: at 0.1 µM;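 note: each value is a mean of the inhibition readings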
Sequence of Non-receptor tyrosine-protein kinase TYK2 (Homo sapiens) (P29597 whole entry): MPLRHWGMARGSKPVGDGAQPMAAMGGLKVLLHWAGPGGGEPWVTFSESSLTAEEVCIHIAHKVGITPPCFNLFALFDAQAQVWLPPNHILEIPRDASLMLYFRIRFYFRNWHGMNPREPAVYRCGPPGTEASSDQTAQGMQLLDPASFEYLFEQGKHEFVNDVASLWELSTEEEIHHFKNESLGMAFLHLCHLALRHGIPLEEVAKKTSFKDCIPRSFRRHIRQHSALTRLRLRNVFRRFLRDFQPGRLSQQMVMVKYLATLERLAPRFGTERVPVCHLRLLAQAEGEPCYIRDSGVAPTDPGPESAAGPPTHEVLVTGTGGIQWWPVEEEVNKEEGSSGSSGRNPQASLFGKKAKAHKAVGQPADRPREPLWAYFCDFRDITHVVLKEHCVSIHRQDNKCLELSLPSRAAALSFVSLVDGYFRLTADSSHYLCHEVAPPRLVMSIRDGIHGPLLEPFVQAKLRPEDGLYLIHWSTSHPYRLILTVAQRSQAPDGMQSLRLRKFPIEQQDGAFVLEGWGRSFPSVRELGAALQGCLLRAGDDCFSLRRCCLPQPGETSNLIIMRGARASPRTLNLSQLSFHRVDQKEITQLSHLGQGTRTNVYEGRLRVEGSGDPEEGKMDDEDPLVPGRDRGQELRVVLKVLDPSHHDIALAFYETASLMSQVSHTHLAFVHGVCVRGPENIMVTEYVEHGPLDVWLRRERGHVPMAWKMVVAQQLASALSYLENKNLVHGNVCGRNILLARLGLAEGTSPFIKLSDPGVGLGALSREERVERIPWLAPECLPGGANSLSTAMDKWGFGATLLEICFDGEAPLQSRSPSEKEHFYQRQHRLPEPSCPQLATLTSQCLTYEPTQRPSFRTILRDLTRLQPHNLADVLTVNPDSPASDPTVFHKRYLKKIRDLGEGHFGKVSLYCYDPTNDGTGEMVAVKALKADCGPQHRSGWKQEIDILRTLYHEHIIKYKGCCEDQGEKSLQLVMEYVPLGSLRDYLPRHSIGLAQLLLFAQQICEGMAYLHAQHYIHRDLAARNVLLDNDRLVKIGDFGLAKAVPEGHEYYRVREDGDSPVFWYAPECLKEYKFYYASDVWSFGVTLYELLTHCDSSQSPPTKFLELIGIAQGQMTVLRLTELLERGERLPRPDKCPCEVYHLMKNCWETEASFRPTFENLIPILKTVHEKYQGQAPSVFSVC

[19] = biological target: T4, Dual specificity protein kinase TTK (Homo sapiens) (UniProt P33981); conditions: at 1 µM;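 note: reported figures are mean TTK inhibition at 1 µM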
T4 sequence (whole entry): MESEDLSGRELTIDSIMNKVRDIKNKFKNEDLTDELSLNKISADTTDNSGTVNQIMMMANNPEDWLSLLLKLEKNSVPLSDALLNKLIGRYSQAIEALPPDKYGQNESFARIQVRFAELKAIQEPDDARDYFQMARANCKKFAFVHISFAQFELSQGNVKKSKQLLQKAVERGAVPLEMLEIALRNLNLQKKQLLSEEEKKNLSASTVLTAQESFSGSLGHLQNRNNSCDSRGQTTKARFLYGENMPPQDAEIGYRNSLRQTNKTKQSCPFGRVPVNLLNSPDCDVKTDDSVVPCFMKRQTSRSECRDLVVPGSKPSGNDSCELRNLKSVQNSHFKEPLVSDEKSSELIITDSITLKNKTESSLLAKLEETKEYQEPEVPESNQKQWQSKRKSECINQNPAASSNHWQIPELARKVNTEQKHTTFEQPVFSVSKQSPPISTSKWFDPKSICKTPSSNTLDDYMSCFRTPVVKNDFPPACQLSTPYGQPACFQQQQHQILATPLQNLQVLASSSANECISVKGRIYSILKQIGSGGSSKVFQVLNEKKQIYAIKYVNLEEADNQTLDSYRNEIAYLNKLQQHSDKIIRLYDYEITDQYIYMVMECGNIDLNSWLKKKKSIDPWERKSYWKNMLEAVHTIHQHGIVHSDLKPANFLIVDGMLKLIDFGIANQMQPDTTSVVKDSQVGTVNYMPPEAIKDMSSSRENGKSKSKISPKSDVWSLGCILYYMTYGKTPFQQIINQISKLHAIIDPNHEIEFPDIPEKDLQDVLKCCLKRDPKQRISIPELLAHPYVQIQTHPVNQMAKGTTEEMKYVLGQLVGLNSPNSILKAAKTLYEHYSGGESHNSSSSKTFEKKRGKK

[20] = biological target: T5, Aurora kinase A (Homo sapiens) (UniProt O14965); conditions: at 0.1 µM;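 note: each reported value is a mean percent inhibition of Aurora-A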
T5 sequence (whole entry): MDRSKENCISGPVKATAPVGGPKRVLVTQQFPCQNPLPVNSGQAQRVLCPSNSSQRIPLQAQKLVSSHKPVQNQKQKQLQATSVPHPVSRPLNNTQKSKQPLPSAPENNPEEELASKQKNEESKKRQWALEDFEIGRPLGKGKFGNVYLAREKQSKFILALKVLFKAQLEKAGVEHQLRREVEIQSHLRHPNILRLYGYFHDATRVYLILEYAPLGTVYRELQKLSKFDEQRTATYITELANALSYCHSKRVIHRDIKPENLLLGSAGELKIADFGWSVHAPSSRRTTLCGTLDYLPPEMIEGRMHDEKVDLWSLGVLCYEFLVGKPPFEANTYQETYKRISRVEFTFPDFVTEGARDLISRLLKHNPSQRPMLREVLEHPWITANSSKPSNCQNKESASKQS

SMILES | inhibition [1] [%] | inhibition [2] [%] | inhibition [3] [%] | inhibition [4] [%] | inhibition [5] [%] | inhibition [6] [%] | inhibition [7] [%] | inhibition [8] [%] | inhibition [9] [%] | inhibition [10] [%] | inhibition [11] [%] | inhibition [12] [%] | inhibition [13] [%] | inhibition [14] [%] | inhibition [15] [%] | inhibition [16] [%] | inhibition [17] [%] | inhibition [18] [%] | inhibition [19] [%] | inhibition [20] [%]
COc1cc2ncn(-c3cc(OCc4ccccc4Cl)c(C(N)=O)s3)c2cc1OC | 1.86 | 1.67 | 7.65 | 3.11 | 26.9 | 16.9 | 63.2 | 0.35 | 7.05 | 0.53 | 2.92 | 2.11 | 13.7 | 3.13 | 20.4 | 2.99 | 13.2 | 2.29 | 0.54 | 1.9
CC(=O)Nc1cccc(C#Cc2cncnc2Nc2ccc(OCc3cccc(F)c3)c(Cl)c2)n1 | -0.2 | -0.56 | 0.51 | -1.08 | 2.93 | -0.47 | 13.1 | -0.48 | 2.35 | -4.25 | -2.48 | -1.79 | 0.05 | -0.41 | 4.04 | 0.96 | 0.46 | 4.58 | 10.8 | -0.41
Cc1cc(O)cc(C)c1/C=C/c1cncc(-c2nn[nH]n2)c1 | -1.42 | 15.1 | 65 | 4 | 4.4 | 35.1 | 84.2 | 1.68 | 22 | 3.09 | 3.5 | 3.7 | 3.06 | 3.61 | 8.05 | 5.73 | 45.3 | -2.89 | 11.1 | -1.67
CS(=O)(=O)Nc1ccc(N/C=C2\C(=O)Nc3ccccc32)cc1 | -3.83 | -2.97 | 0.17 | 0.36 | 2.36 | -2.85 | 6.96 | -0.49 | 1.32 | 5.97 | 46.7 | 11.2 | 58.6 | 14.1 | 57 | -1.93 | 1.85 | 3.51 | 18.9 | 7.34
Nc1nc(-c2ccccn2)c(-c2ccc3ncccc3n2)s1 | -0.74 | 3.91 | 7.33 | 2.07 | 1.68 | 3.7 | 5.67 | 2.33 | 2.94 | 3.9 | 1.12 | 2.11 | 2.56 | 1.67 | 4.07 | 2.05 | 3.04 | -3.74 | 7.95 | 2.15
CCn1c(-c2nonc2N)nc2c(N3CCCC3)nccc21 | 2.9 | -1.85 | -3.76 | 0.7 | 0.05 | -3.68 | -3.3 | -0.78 | -0.6 | 1.23 | 0.75 | -0.07 | 0.49 | -0.45 | -0.34 | -0.75 | -2.21 | 2.25 | -1.76 | -1.86
